# Only some compounds are listed: those with a hit (about 11% of all), similar ones and a draw of the others.
# CBFb RUNX1 block: CBF-beta/RUNX1 interaction disruption; Q01196+Q13951; AlphaScreen CBFb-His/RUNX1-biotin binding, biochemical; Potency, µM (doses to about 59.8 µM), inactives show at the highest dose activity, negative = inhibition, most hits filed as inhibitors; 230,000 tested, under 10 active; note: % of control where 0% means no effect
#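 CBFb-His/RUNX1-biotin, 30 nM each, preincubated 20 min RT; compound 15 min RT; Ni + streptavidin beads 50 ng each, 90 min RT; AlphaScreen read.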
# PNC assembly inh: perinucleolar compartment assembly inhibition; PC3M PTB-GFP, PNC prevalence imaging, 16 h; stronger effect = lower value; activity change (PNC), negative = inhibition, % at 10 µM; 140,000 tested, 3.1% active; AID 2417;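 active = readout at or below -70, meaning at least 70% loss of cells showing the perinucleolar compartment, a nuclear body marking cancer cells; inconclusive = readout between -30 and a set limit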;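 note: plate controls were DMSO wells for no effect and camptothecin positive control wells for full effect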
#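 PC3M cells stably expressing PTB-GFP, 750–1000 cells/well, treated 16 h at 37 °C with compound (23 nl of library stock), in duplicate. After paraformaldehyde fixation and Hoechst stain, imaged at 20x; PNC prevalence scored by image analysis.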
# HTT ATP protect: cytoprotection in Huntington HTT-Q103 PC12 cell model; PC12 HTT-Q103 induced, cytoprotection, ATP luminescence, 40 h; Potency, µM (top dose mostly 56.4 µM), inactives show cytoprotection (ATP increase), most hits filed as activators; 230,000 tested, 0.14% active; note: potency is the fitted concentration of half-maximal effect; % of control where 0% means no effect; nearly all actives have a fitted effect of over 45% in size
#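 Compounds added alongside 100 nM tebufenozide, which induces toxic Q103 huntingtin exon 1-GFP in stable PC12 cells; surviving cells quantified by luminescent ATP measurement. Medium: phenol red-free DMEM, 5% equine and 5% calf serum.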
# HttQ103 aggreg: reduces HttQ103-GFP aggregates in PC12 cells; Potency, µM (highest dose often 46.1 µM), without a hit: at the top dose activity change, negative = inhibition, actives largely listed as inhibitors; 220,000 tested, 1.1% active; PC12 HttQ103-GFP aggregates, Acumen cytometry, 40 h; note: potency is the fitted concentration of half-maximal effect; % is set by controls: 0 for no effect and ±100 for the full control effect; nearly all actives have a fitted effect of over 60% in size
#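 Inducible Q103 Huntingtin exon 1–GFP PC12 line, 1500 cells/well in phenol red free DMEM with 5% equine and 5% calf serum. Tebufenozide 100 nM induced expression; compounds titrated; aggregates quantified by cytometry.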
# HPGD block: HPGD (human) dehydrogenase inhibition; purified HPGD, NADH fluorescence kinetic, PGE2 substrate; Potency, µM, inactives show top-dose activity change, negative = inhibition, usual class: inhibitors; 150,000 tested, 4.3% active; AID 894; active = well fitted inhibition curve with a large enough effect, not every such curve was filed as active; inconclusive = small, poorly fitted or top-dose-only effect, or another doubt; inactive = no such curve, though single readings can be large or run the other way; note: potency is the fitted concentration of half-maximal effect; % is set by controls: 0 for no effect and ±100 for the full control effect
#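 NADH formation kinetics: reaction with 30 uM PGE2 and 1 mM NAD+ (final), 20 nM enzyme, Tris-HCl pH 8 with Tween 20, after 15 min compound preincubation at room temperature. Fluorescence change, last versus first of five reads.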
# ALDH1A1 block: inhibitors of human aldehyde dehydrogenase 1A1. P00352. Purified ALDH1A1, NADH fluorescence, propionaldehyde substrate. Potency, µM (series often up to 75.3 µM), for inactives: at the highest dose activity, negative = inhibition, actives largely listed as inhibitors. 220,000 tested, 7.3% active. AID 1030; active = well fitted inhibition curve with a large enough effect, not every such curve was filed as active; inconclusive = small, poorly fitted or top-dose-only effect, or another doubt; inactive = no such curve, though single readings can be large or run the other way;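 note: potency is the fitted concentration of half-maximal effect; plate controls were no enzyme wells and a reference inhibitor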
# Target sequence (P00352 whole entry, looked up): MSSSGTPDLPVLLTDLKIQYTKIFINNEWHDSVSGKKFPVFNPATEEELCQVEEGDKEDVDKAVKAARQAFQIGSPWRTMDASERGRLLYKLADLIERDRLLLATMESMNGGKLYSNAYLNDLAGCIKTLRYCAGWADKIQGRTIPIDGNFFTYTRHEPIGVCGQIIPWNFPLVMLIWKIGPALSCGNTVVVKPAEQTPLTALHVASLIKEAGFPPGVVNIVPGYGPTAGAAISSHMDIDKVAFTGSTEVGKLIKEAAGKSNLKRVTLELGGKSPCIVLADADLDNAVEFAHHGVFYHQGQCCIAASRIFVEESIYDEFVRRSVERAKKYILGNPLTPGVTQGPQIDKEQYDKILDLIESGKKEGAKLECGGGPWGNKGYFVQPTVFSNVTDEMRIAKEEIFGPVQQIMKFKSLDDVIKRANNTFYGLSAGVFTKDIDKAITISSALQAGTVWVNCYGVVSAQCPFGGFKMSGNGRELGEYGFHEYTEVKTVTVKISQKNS
# * hit, by the source's call; ? = inconclusive; nt = no result shown; ! = not active in a repeat; [ ] = dose if it differs, or a comment. Unless noted, calls come from the whole dose curve; as a rule, active = well fitted curve in the direction sought with a large enough effect; inconclusive = small, poorly fitted or top-dose-only effect, or another doubt; inactive = no such curve, though single readings can be large; an effect the other way counts as inactive or inconclusive.
SMILES,CBFb RUNX1 block,PNC assembly inh,HTT ATP protect,HttQ103 aggreg,HPGD block,ALDH1A1 block
CCCCc1cc2c(cn1)=C(OC(=O)c1ccco1)C(C)(OC(=O)CC)C(=O)C=2 (stereo not drawn),-3%[13.1 µM],nt,7%[10 µM],nt,-13%,2µM*
CC1CCC(C(C)C)C(OC(=O)Cn2c(-c3ccccc3)[n+](C)c3ccccc32)C1 (stereo not drawn),-1%,?,-49%[10 µM],11µM*,3%,-2%
Cc1nnc(SCC(=O)c2ccc(Cl)cc2)n(N)c1=O,4%,nt,0%,7%[9.22 µM],nt,?
N=C1Sc2ccccc2C2=NCCCN12,23%,nt,-38%[1.9 µM],nt,2.2µM*,10µM*
O=C(COc1cnc2ccccc2n1)NCCC1=CCCCC1,2%,14,10%[10 µM],4%,-15%,11µM*
CCOC(=O)/C(=C/C=C1\Sc2ccccc2N1CC)C(C)=O,-12%,6,-12%[10 µM],-4%,28µM*,13µM*
CC(C)CC1C(C#N)=C(N)OC2=C1C(=O)CC(c1ccccc1)C2 (stereo not drawn),-1%,nt,-4%,4%,nt,?
CCN(CC)S(=O)(=O)c1ccc(-c2nnc(SCC(=O)Nc3ccc4c(c3)OCO4)o2)cc1,-5%,?,-15%[10 µM],3%,-11%,?
COc1cc(CCCN2C(=O)C(=O)NC[C@@H]2C(C)O)cc(OC)c1OC (stereo partly drawn),8%,nt,13%[10 µM],19%[9.22 µM],nt,nt
O=C(c1cnn2c(C(F)(F)F)cc(-c3ccc(Br)cc3)nc12)N1CCOCC1,0%,?,-11%,27%,?,16%
N#CCc1ccc(NS(=O)(=O)c2ccc(N3CCCC3=O)cc2)cc1,1%,1,-15%,18%,-5%,14µM*
C[C@H]1CN(CCO)CCN1c1ccccc1,nt,nt,-4%[10 µM],nt,-4%,7%[13.5 µM]
O=C(c1ccncc1)N1CCC[C@@]2(CCN(Cc3cc(C(F)(F)F)cc(C(F)(F)F)c3)C2)C1,nt,nt,12%,nt,-5%,16%
O=C1CC(c2ccccc2)C(C(=O)Nc2ccccc2F)N1 (stereo not drawn),4%[2.36 µM],13,-3%,1%,4%,22%
COC(=O)c1ccc2c(=O)n(CCN3CCOCC3)c(=S)[nH]c2c1,3%,-100*,8%,32%,-6%,4µM*
O=C(COC(=O)CSc1cccc2cccc(Cl)c12)Nc1ncc(C(F)(F)F)cc1Cl,-1%,-23,-21%[10 µM],-14%,?,-2%
CC(=O)Nc1ccc(S(=O)(=O)NCC(=O)OCC(=O)N2CCN(c3ccccc3)CC2)cc1,-6%,50,-2%[10 µM],9%,0%,20µM*
CN(C)CCNC(=O)C(c1ccccc1)c1ccccc1,12%,nt,6%[10 µM],1%[9.22 µM],nt,nt
CCN(CC)CCNc1ncnc2c1[nH]c1ccc(OC)cc12,-13%,?,-23%,-8%,-2%,?
Cc1cc(Cl)ccc1OCCCC(=O)N1CCCCC1,0%,-9,2%,1%,6.3µM*,-14%
C[C@H]1/C=C\CC(=O)OC[C@H](C)C(=O)N2CCC[C@@H]2C(=O)OC1,4%[13.1 µM],nt,?,nt,nt,12%[13.5 µM]
COc1cccc(-c2nc(NCCNC(C)=O)c3ccccc3n2)c1,nt,nt,-20%,nt,nt,4%
Cc1c(NC(=O)c2cc(-c3cccs3)on2)c(=O)n(-c2ccccc2)n1C,1%,?,-2%,-9%,-7%,32µM*
O=C(O)/C(Cc1cn[nH]n1)=N\O,nt,nt,-3%[10 µM],nt,-6%,?
Cc1nc(-c2ccc3c(c2)OCCCO3)cs1,11%,nt,-12%[10 µM],-2%[9.22 µM],nt,25µM*
SMILES,CBFb RUNX1 block,PNC assembly inh,HTT ATP protect,HttQ103 aggreg,HPGD block,ALDH1A1 block
O=S1(=O)CC(O)C(N=Nc2c(O)n(Cc3ccccc3)c3ccccc23)C1 (stereo not drawn),4%,nt,-2%[10 µM],-15%[9.22 µM],nt,nt
Cc1nc(NC2CCCCC2)c2nc(-c3ccccc3)n(CCCN3CCOCC3)c2n1,0%,nt,-46%,nt,?,?
CC(/C=C/c1ccco1)=N/NC(=O)Cc1cccs1,-20%,17,-28%,?,-21%,2.8µM*
CCOC(=O)c1sc(=S)sc1SCc1cccc(C(F)(F)F)c1,-3%,?,-14%,8%,28µM*,?
CC1(C)OC(=O)C(=CNC(Cc2c[nH]c3ccccc23)C(=O)O)C(=O)O1 (stereo not drawn),0%,6,6%,-4%,-5%,25µM*
O=C(Nc1ccccc1Cl)C(Cl)C(=O)c1ccccc1 (stereo not drawn),-3%,nt,5%,-10%,nt,1.8µM*
CCN(CC)S(=O)(=O)c1cc(NC(=O)COC(=O)Cn2cnc3ccccc32)ccc1C,-1%,-24,2%[10 µM],11%,-8%,20µM*
CC(C)(C)NC(=O)CN1CCN(C(=O)CCl)CC1,5%,nt,4%,-16%,nt,0.32µM*
CCOC(=O)c1ccc(N/C=C2/CCCC(C)C2=O)cc1 (stereo not drawn),-4%,-10,0%,24%,-9%,?
Cn1nc([N+](=O)[O-])nc1N1CCOCC1,-2%,-11,nt,7%,-9%,2%
CN(C)/N=C/C=C1\CC/C(=C\c2ccc(Br)cc2)C1=O,-10%,20,-11%,-5%[9.22 µM],-13%,-4%
C[C@@H]1c2cccc(O)c2C(O)=C2C(=O)[C@@]3(O)C(O)=C(C(N)=O)C(=O)[C@@H](N(C)C)[C@@H]3[C@@H](O)[C@@H]21,-6%[21.7 µM],nt,?,0%,-4%,-2%[20.9 µM]
Cc1ccc(NC(=O)CSc2nnc(CCNC(=O)OC(C)(C)C)o2)c(C)c1,7%,12,-1%,14%,-4%,2%
O=c1[nH]cnc2c1sc(=S)n2-c1ccccc1,1%,?,-2%[10 µM],-8%,14µM*,10µM*
CCC(CC)NC(=O)COC(=O)c1cccc(C)c1O,6%,?,-4%,-4%[9.22 µM],?,4%

# Screening results from PubChem BioAssay.
